Screening results as filed in PubChem BioAssay.
GPT2 inh: Primary qHTS assay for inhibitors of Glutamate pyruvate transaminase 2 (GPT2); Alanine aminotransferase 2 (Homo sapiens), Q8TD30; Recombinant GPT2, coupled pyruvate oxidase/HRP Amplex Red fluorescence; Potency, µM (series often up to 57.7 µM), without a hit: at the highest dose activity change, negative = inhibition, hits mostly inhibitors; actives 0.25% (n = 100,000); AID 1671188, 2021; note: % is set by controls: 0 for no effect and ±100 for the full control effect; nearly all actives have a fitted effect of over 60% in size
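Fluorescence read-out: pyruvate from GPT2 turnover coupled to pyruvate oxidase, HRP and Amplex Red (0.2mM ThPP, 0.2U/mL PO and HRP, 50uM Amplex final). Substrates 250uM a-KG, 2mM L-alanine; enzyme 10ng/uL; 30 min RT.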
3T3 cytotox: Cytotoxic Profiling in NIH 3T3 Cell Line of Diverse Libraries Using Quantitative High-Throughput Screening | NIH 3T3 viability, CellTiter-Glo ATP luminescence, 48-72 h | Potency, µM (titrated, usually from 96.7 µM), for inactives: top-dose activity change, negative = cytotoxicity, actives largely listed as inhibitors | actives 4.3% (n = 94,000) | AID 1345082, 2018; note: % is set by controls: 0 for no effect and ±100 for the full control effect; nearly all actives have a fitted effect of over 55% in size
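Cytotoxicity is measured as loss of cellular ATP: NIH 3T3 cells (400/well) are exposed to compound for 48 or 72 hr at 37 °C, then CellTiter-Glo luminescence is imaged after 10 min at room temperature.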
HEK cytotox: Cytotoxic Profiling in HEK 293 Cell Line of Diverse Libraries Using Quantitative High-Throughput Screening; Potency, µM (doses to about 115 µM), without a hit: at the highest dose activity change, negative = cytotoxicity, actives largely listed as inhibitors; HEK 293 viability, ATP luminescence (CellTiter-Glo), 48-72 h; actives 6.6% (n = 94,000); note: % is set by controls: 0 for no effect and ±100 for the full control effect; nearly all actives have a fitted effect of over 60% in size
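Read-out: CellTiter-Glo ATP luminescence. Cells: HEK 293, 250 cells/well. Exposure: 48 or 72 hr, 37 degree Celsius.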
Luciferase inh: Firefly luciferase inhibition profiling of diverse chemical library using quantitative high-throughput screening | purified P. pyralis luciferase, luminescence, biochemical | Potency, µM (doses to about 115 µM), actives largely listed as inhibitors | actives 2.5% (n = 76,000) | AID 1347043, 2019; note: % is set by controls: 0 for no effect and ±100 for the full control effect; nearly all actives have a fitted effect of over 65% in size
Target sequence (P08659 whole entry, looked up): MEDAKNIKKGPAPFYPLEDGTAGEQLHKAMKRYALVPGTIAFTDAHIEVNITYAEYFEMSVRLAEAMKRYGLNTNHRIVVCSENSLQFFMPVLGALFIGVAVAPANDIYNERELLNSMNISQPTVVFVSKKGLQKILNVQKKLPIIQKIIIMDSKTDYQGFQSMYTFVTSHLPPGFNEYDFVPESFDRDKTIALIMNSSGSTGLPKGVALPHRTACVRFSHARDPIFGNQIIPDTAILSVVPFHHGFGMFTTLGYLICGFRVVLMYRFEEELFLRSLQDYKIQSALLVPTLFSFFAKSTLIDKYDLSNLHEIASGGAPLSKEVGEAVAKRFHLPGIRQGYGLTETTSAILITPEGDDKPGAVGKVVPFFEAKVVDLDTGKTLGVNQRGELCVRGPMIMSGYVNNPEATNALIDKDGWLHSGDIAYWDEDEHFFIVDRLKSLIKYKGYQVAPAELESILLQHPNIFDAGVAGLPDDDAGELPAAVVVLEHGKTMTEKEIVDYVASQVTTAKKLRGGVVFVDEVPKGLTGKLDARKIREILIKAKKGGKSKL
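Biochemical qHTS: compound (6-point titration) added to 10uM D-luciferin plus 10uM ATP in Tris acetate pH 7.5 buffer with Mg, Tween-20 and BSA, then purified enzyme at 10nM; light output imaged.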
hNpr1 antagonist: Natriuretic polypeptide receptor (hNpr1) antagonism - Primary qHTS | HEK293 hNpr1 GloSensor cGMP, ANP-stimulated luminescence | Potency, µM (titrated, usually from 46.3 µM), inactives show top-dose activity change, negative = inhibition, hits mostly inhibitors | actives 1.6% (n = 76,000) | AID 1347048, 2019; calls by dose curve; note: % is set by controls: 0 for no effect and ±100 for the full control effect; nearly all actives have a fitted effect of over 60% in size
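Compound pre-incubated 30 min at room temperature on GloSensor-loaded HEK293 cells stably carrying hNpr1 and the pGS-40F cGMP biosensor. Stimulation uses hNppA at 0.1 nM final; luminescence is taken at baseline and 20 min post-agonist.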
Npr1 antag conf: Natriuretic polypeptide receptor (hNpr1) antagonism - Confirmation; shares compounds with hNpr1 antagonist; HEK293 hNpr1 cGMP GloSensor luminescence, ANP-stimulated; Potency, µM (top dose mostly 57.6 µM), without a hit: top-dose activity change, negative = inhibition, most hits filed as inhibitors; actives 76% (n = 1,400); calls by dose curve; note: nearly all actives have a fitted effect of over 70% in size
Npr2 selectivity: Natriuretic polypeptide receptor (hNpr2) antagonism - Subtype selectivity assay; shares compounds with hNpr1 antagonist; HEK293 hNpr2 GloSensor cGMP luminescence, CNP-stimulated; Potency, µM (top dose mostly 57.6 µM), for inactives: at the top dose activity change, negative = inhibition, hits mostly inhibitors; actives 67% (n = 1,400); calls by dose curve; note: nearly all actives have a fitted effect of over 70% in size
FLuc inh counter: Natriuretic polypeptide receptor (hNpr1) antagonism - Confirmation firefly luciferase (FLuc) inhibition counterscreen; shares compounds with hNpr1 antagonist; purified FLuc enzyme, luminescence, Km substrate; Potency, µM (titrated, usually from 57.6 µM), for inactives: top-dose activity change, negative = inhibition, usual class: inhibitors; actives 0.7% (n = 1,400); note: series mostly up to about 58 µM; 0% is about no effect
GloSensor ctrl: Natriuretic polypeptide receptor (hNpr1) antagonism - Counterscreen GloSensor control cell line; AID 1347051, 2019; actives 69% (n = 1,400); shares compounds with hNpr1 antagonist; HEK293 GloSensor cGMP, SNP-stimulated, luminescence; Potency, µM (series often up to 57.6 µM), for inactives: at the highest dose activity change, negative = inhibition, most hits filed as inhibitors; calls by dose curve; note: % is set by controls: 0 for no effect and ±100 for the full control effect; nearly all actives have a fitted effect of over 70% in size
* hit, by the source's call; [ ] = another dose, or the depositor's remark. Sampled rows, rich in hits. Any-hit rate of the full collection: about 10%. Unless noted, calls come from the whole dose curve; as a rule, active = well fitted curve in the direction sought with a large enough effect; inconclusive = small, poorly fitted or top-dose-only effect, or another doubt; inactive = no such curve, though single readings can be large; an effect the other way counts as inactive or inconclusive. Potency is the fitted concentration of half-maximal effect.

What do the screens show for `Cc1cccc(OCC2(CNCC(C)C)C[C@@H](O)[C@@H](O)C2)n1` (stereo partly drawn)?
GPT2 inh: 0.4%[88.5 µM]; 3T3 cytotox: -1.7%[138 µM]; HEK cytotox: -6.9%[172 µM]; Luciferase inh: inactive; hNpr1 antagonist: 2.0%[70.6 µM]

What do the screens show for `Clc1ccc(CN2CCC3(CC2)CC(c2cccnc2)=NO3)cc1`?
GPT2 inh: -7.4%; 3T3 cytotox: -22.1%; HEK cytotox: inconclusive; Npr1 antag conf: 27µM*; Npr2 selectivity: inconclusive; FLuc inh counter: 4.2%; GloSensor ctrl: 24.1µM*

What do the screens show for `O=C(c1cc(F)cc(F)c1)N1CCC(Cc2nc(-c3ccccc3)no2)CC1`?
GPT2 inh: inactive; 3T3 cytotox: inconclusive; HEK cytotox: inconclusive; Luciferase inh: inactive; hNpr1 antagonist: 7.08µM*; Npr1 antag conf: 6.11µM*; Npr2 selectivity: 6.11µM*; FLuc inh counter: -1.7%; GloSensor ctrl: 5.44µM*

How did c1ccc(CNC[C@H]2COCc3nc4ccccc4n32)cc1 do in these assays?
GPT2 inh: inactive; 3T3 cytotox: inconclusive; HEK cytotox: inconclusive; Luciferase inh: inactive; hNpr1 antagonist: 22.4µM*; Npr1 antag conf: 35.3µM*; Npr2 selectivity: 31.4µM*; FLuc inh counter: -0.9%[86.2 µM]; GloSensor ctrl: 28µM*

Results for COc1ccc(CN2C[C@H]3CN(Cc4ccc(C(F)(F)F)cc4)CCN3C2=O)cc1 ?
GPT2 inh: -12.2%[88.5 µM]; 3T3 cytotox: inconclusive; HEK cytotox: inconclusive; Luciferase inh: inactive; hNpr1 antagonist: inconclusive

What do the screens show for `CC(C)c1ccc(CC(=O)N2CCCc3ncc(C(=O)NCCN4CCCC4)cc32)cc1`?
GPT2 inh: -30.3%[88.5 µM]; 3T3 cytotox: inconclusive; HEK cytotox: inconclusive; Luciferase inh: inactive; hNpr1 antagonist: 1.3%[70.6 µM]

What do the screens show for `O=C(N[C@H](c1ccccn1)C1CC(O)C1)C1(c2ccc(Cl)cc2)CCC1` (stereo partly drawn)?
GPT2 inh: -3.5%[11.5 µM]; 3T3 cytotox: -19.1%; HEK cytotox: inconclusive; Luciferase inh: inactive; hNpr1 antagonist: inconclusive; Npr1 antag conf: inconclusive; Npr2 selectivity: 19.3µM*; FLuc inh counter: 0.8%; GloSensor ctrl: 0.7%

Results for COc1ccc(C(=O)N2CCCN(c3cc(-c4ccc(F)cc4)[nH]n3)CC2)c(C)c1 ?
GPT2 inh: inconclusive; 3T3 cytotox: inconclusive; HEK cytotox: inconclusive; Luciferase inh: inactive; hNpr1 antagonist: 5.62µM*; Npr1 antag conf: 10.9µM*; Npr2 selectivity: 12.2µM*; FLuc inh counter: -0.1%; GloSensor ctrl: 6.85µM*

What do the screens show for `CC(C)(C)C(=O)NC1CN(c2ccnc3ccnn23)C1`?
GPT2 inh: -12.5%; 3T3 cytotox: -14.6%; HEK cytotox: -6.9%

Results for COc1ccc(C(=O)N2CCC3(CC2)N=C(c2cccc(Br)c2)NO3)c(OC)c1 ?
GPT2 inh: 3.7%; 3T3 cytotox: inconclusive; HEK cytotox: inconclusive; Luciferase inh: inactive; hNpr1 antagonist: 11.2µM*; Npr1 antag conf: 24.3µM*; Npr2 selectivity: 24.3µM*; FLuc inh counter: 5.9%; GloSensor ctrl: 21.7µM*

How did CC(C)Oc1ccc(CNC(=O)c2cc(-c3ccncc3)cn2C)cc1 do in these assays?
GPT2 inh: -11.6%; 3T3 cytotox: inconclusive; HEK cytotox: inconclusive; Luciferase inh: inactive; hNpr1 antagonist: -17.4%

How did CCc1ccc(CN2CCC(O)(Cc3cc(-c4cccc(OC)c4)no3)CC2)o1 do in these assays?
GPT2 inh: inactive; 3T3 cytotox: inconclusive; HEK cytotox: inconclusive; Luciferase inh: inactive; hNpr1 antagonist: -23.1%; Npr1 antag conf: -27.8%; Npr2 selectivity: -21.3%; FLuc inh counter: -0.8%; GloSensor ctrl: inconclusive

How did O=C(NC1CCN(Cc2ccc(-c3ccsc3)cc2)C1)c1ccc(F)cc1 (stereo not drawn) do in these assays?
GPT2 inh: -6.0%; 3T3 cytotox: inconclusive; HEK cytotox: inconclusive

How did COc1ccc(CN2CCc3oc(C)c(C(=O)N4CCCCCC4)c3C2)cc1 do in these assays?
GPT2 inh: -5.6%; 3T3 cytotox: inconclusive; HEK cytotox: inconclusive; Luciferase inh: inactive; hNpr1 antagonist: -13.6%

What do the screens show for `Cc1cccc(NC(=O)Cn2nc3n(c2=O)CCCC3)c1C`?
GPT2 inh: inconclusive; 3T3 cytotox: inactive; HEK cytotox: 14.8%; Luciferase inh: inactive; hNpr1 antagonist: -2.2%
